Measured values: the supplement of paper PMC11417369
± gives the standard deviation of the averaged measurements. In all, about 25,000 sequences were measured (“ln(normalized median fluorescence intensity)”: median about 10, highest 2% from about 12 on). Many of the other results were omitted from the sample, so the highest values are more common in it than they were.

System: PfAP2-G AP2 domain (GST-tagged)
Assay: gcPBM binding intensity (ln(normalized median fluorescence intensity)); higher = stronger DNA binding
How it was run: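 After 1 h on an Agilent 4 × 180k array of primer-extended double-stranded 36-bp intergenic genomic probes and negative controls, bound GST-tagged P. falciparum DNA-binding domains were detected with Alexa488 anti-GST antibody and scanned at 488 nm. The domains had been expressed in E. coli, and binding took place in 1× PBS with 1% milk, 0.2 mg/ml BSA, 0.5% salmon testes DNA and 0.03% Triton X-100. Binding intensity is the highest Masliner-normalised natural-log median intensity across replicate spots of either probe orientation.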

Sequence	gcPBM binding intensity (ln)
CATATATACGCATACACACACACACCCACACCCACA [CACACA_site1725]	10.6 ± 0.52
AGAAAAAAAAAAAAATGTACAGACTTTTTCTTATAA [XGTACX_site6481]	11 ± 0.55
CTGAACCCGTTATGGTGTACATAAAATAAGACACAG [XGTACX_site3484]	11.6 ± 0.96
TTTTTTTAAAATATGAGTACATAATATTGTAAAAAT [XGTACX_site6536]	11.4 ± 0.9
ATGTTCTTTAAAACCACACACCCCCCAACCCCCCTC [CACACA_site2373]	11.7 ± 1
TGAAATTTTTATACATGTACAAAATTAAATATAACA [XGTACX_site7324]	10.8 ± 0.49
ACATCATTTTTATGTACACACACATATACGTTGAAT [CACACA_site5095]	11.6 ± 0.98
AAGTATAAAAAAAGGCGTACAAAAAAAAAAAAAAAA [XGTACX_site7309]	11.7 ± 0.9
GAGATATAAAAGTGTACACATATTGTTATCCATATT [CACACA_site5441]	11.8 ± 1
ATAGTCTTAATGACTACACACCTAACTATGCATGCA [CACACA_site5084]	9.88
ATTTTTTTTTTTATTTTCTTTGAGATTATCTTAATT [CACACA_negctrl_site1209]	9.78 ± 0.14
ATGGACAAGTTAAACGCACACAAATATATACACCCA [CACACA_site8478]	10.6 ± 0.39
GTAAGATTTCTTGTTGCATGCGGTAAAAAGTAAAAT [TGCATGCA_site469]	10.6 ± 0.41
CTTTTTTTCTTTCCAAGTACTAAATTCATACAAATT [XGTACX_site2605]	10.8 ± 0.51
TATATTAACAAAATGGTGCAATAATTTCTATATTAT [GTGCAC_site9857]	10.1 ± 0.22
TAAAAATATAAATTTTGTACGTAAAAAATGGTTCTT [XGTACX_site1506]	11.5 ± 0.93
TATTTAATTTTTAAATGTACATATAAAATAATATAT [XGTACX_site2422]	11.2 ± 0.89
ATGTGTATATATTATTGTACATATATATATATATAT [XGTACX_site4627]	11.2 ± 0.82
TTTTTTTTTTTTTTTTTTTTTTTATGTTCTTAAAAA [GTGCAC_negctrl_site62]	9.56 ± 0.35
TATTGTTCTTATTTAGTGCATATATAATATAATATA [GTGCAC_site9827]	10.3 ± 0.33
TATATATTATTTAAAACACACAAAAAAAAAAATTAT [CACACA_site89]	9.895 ± 0.021
TATTTTTATAAAAACTGTACATAATAAATAAAAATA [XGTACX_site4743]	11.1 ± 0.62
CACCCACACCAACACACACACATATATAATATATAT [CACACA_site595]	10.3 ± 0.33

Sequence	gcPBM binding intensity (ln)
ATTCTTTTATTTAGTAGTACATTTGTATTTTATTCA [XGTACX_site5790]	11.5 ± 0.95
ATAAATACACACAAGTGTACATACTTCTATAAATAT [XGTACX_site1845]	11.3 ± 0.96
ATATTATTTTAAAGTACACACATATATTAAGATATA [CACACA_site5306]	11.4 ± 1
AATGTGCACACGCGTACACACAAAAAAAGAAAAAAA [CACACA_site7031]	11.7 ± 1.1
GAATTAAAATAATACGTACACACATGTATAATACAT [CACACA_site1004]	11.7 ± 1.2
TATGTGTGCAAAAACTGTACACATTAAAGGTATATA [XGTACX_site7627]	11.7 ± 1.1
AACAATTTTTAAAGGTGTACAATATGTATATAAGAA [XGTACX_site254]	11.6 ± 0.93
GTAAATACACATATGTGTACATATATATATATATAT [XGTACX_site3696]	11.5 ± 0.86
TCACACCTTTTTGGTTGTACTTAAATTTCTTTTTTT [XGTACX_site6438]	11.2 ± 0.75
TTCTTTTTTATTTATACATGCAATAAAAAATTGATT [TGCATGCA_site730]	9.925 ± 0.064
TTATATATTTTATTATTTATAATCTTTTTTTTATTT [CACACA_negctrl_site112]	9.585 ± 0.049
TATATATATATATATACATGCATACATATACATACA [TGCATGCA_site897]	10 ± 0.22
AGATAAAAAAAGTACACACACACATATATTTATATA [CACACA_site7437]	11.8 ± 1.2
GAACCGTTTTTATGTAGTACATATGTATATATATAT [XGTACX_site1577]	11.6 ± 1.1
TACCTAAATAAATGGACACACACATATATATATATA [CACACA_site8407]	10.8 ± 0.53
AACAATGTTGTACATACACACACACTAATAAAAAAT [CACACA_site8758]	11.4 ± 0.95
ATAATACAATTTATAACACACACACTATAATACATA [CACACA_site8338]	10.025 ± 0.007
TCTTAAAATCGGAAATGAAATAAAGTTTACAATATG [TGCATGCA_negctrl_site553]	9.87 ± 0.071
ATATATATATACATATGTACATATATATTTATACAT [XGTACX_site2463]	11 ± 0.58
ATACACATAACATATATATATATATATATATATATC [CACACA_negctrl_site278]	9.73 ± 0.057
TCGATATATAGACACACACACTTTTAATAATTAAAT [CACACA_site7726]	10.2 ± 0.24
TTGTAATATCTTGTCACACATATATATATATATATA [CACACA_site4937]	10.1 ± 0.26
